PMC5540273 (PLoS ONE, 2017)

Assays:
Details in all cases: concentration: 1 μM, replicates: in singlicate; n = 1
[1] = tested on: EPHA2
[2] = tested on: EPHA3
[3] = tested on: EPHA4
[4] = tested on: EPHA5
[5] = tested on: EPHA6
[6] = tested on: EPHA7
[7] = tested on: EPHA8
[8] = tested on: EPHB1
[9] = tested on: EPHB2
[10] = tested on: EPHB3
[11] = tested on: EPHB4
[12] = tested on: EPHB6
[13] = tested on: ERBB2
[14] = tested on: ERBB3
[15] = tested on: ERBB4
[16] = tested on: T1, ERK1
T1 construct: gene MAPK3

[17] = tested on: T2, ERK2
T2 construct: gene MAPK1

[18] = tested on: T3, ERK3
T3 construct: gene MAPK6

[19] = tested on: T4, ERK4
T4 construct: gene MAPK4

[20] = tested on: T5, ERK5
T5 construct: gene MAPK7
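Also: KINOMEscan kinase panel screen.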

CC(=O)c1c(C)c2cnc(Nc3ccn(C)n3)nc2n(C2CCCC2)c1=O
%Inh [1]: 0%
%Inh [2]: 0%
%Inh [3]: 0%
%Inh [4]: 0%
%Inh [5]: 0%
%Inh [6]: 0%
%Inh [7]: 0%
%Inh [8]: 0%
%Inh [9]: 15%
%Inh [10]: 0%
%Inh [11]: 0%
%Inh [12]: 6%
%Inh [13]: 0%
%Inh [14]: 0%
%Inh [15]: 0%
%Inh [16]: 0%
%Inh [17]: 0%
%Inh [18]: 15%
%Inh [19]: 17%
%Inh [20]: 9%

CS(=O)(=O)CCNCc1nc(-c2ccc3ncnc(Nc4ccc5c(cnn5Cc5ccccc5)c4)c3c2)cs1.Cl.Cl [GW569716]
%Inh [1]: 0%
%Inh [2]: 0%
%Inh [3]: 6%
%Inh [4]: 8%
%Inh [5]: 7%
%Inh [6]: 4%
%Inh [7]: 11%
%Inh [8]: 0%
%Inh [9]: 0%
%Inh [10]: 13%
%Inh [11]: 8%
%Inh [12]: 21%
%Inh [13]: 100%
%Inh [14]: 98%
%Inh [15]: 92.4%
%Inh [16]: 4%
%Inh [17]: 10%
%Inh [18]: 0%
%Inh [19]: 0%
%Inh [20]: 0%

Cc1ccc(NC(=O)Nc2ccccc2F)cc1-c1ccc(C(=O)Nc2ccncc2)cc1 [GSK1398477]
%Inh [1]: 31%
%Inh [2]: 17%
%Inh [3]: 40%
%Inh [4]: 14%
%Inh [5]: 31%
%Inh [6]: 19%
%Inh [7]: 52%
%Inh [8]: 27%
%Inh [9]: 12%
%Inh [10]: 22%
%Inh [11]: 21%
%Inh [12]: 20%
%Inh [13]: 8%
%Inh [14]: 0%
%Inh [15]: 0%
%Inh [16]: 8%
%Inh [17]: 9%
%Inh [18]: 11%
%Inh [19]: 20%
%Inh [20]: 0%

CCCCc1nn2ncccc2c1-c1ccnc(NC2CC2)n1 [GW684374]
%Inh [1]: 0%
%Inh [2]: 0%
%Inh [3]: 0%
%Inh [4]: 0%
%Inh [5]: 0%
%Inh [6]: 0%
%Inh [7]: 9%
%Inh [8]: 13%
%Inh [9]: 0%
%Inh [10]: 0%
%Inh [11]: 4%
%Inh [12]: 39%
%Inh [13]: 21%
%Inh [14]: 0%
%Inh [15]: 16%
%Inh [16]: 0%
%Inh [17]: 0%
%Inh [18]: 3%
%Inh [19]: 27%
%Inh [20]: 0%

CC(C)c1cc(-c2ccc3c(N)n[nH]c3c2)nc(N)n1 [GSK2250882]
%Inh [1]: 17%
%Inh [2]: 11%
%Inh [3]: 16%
%Inh [4]: 0%
%Inh [5]: 17%
%Inh [6]: 3%
%Inh [7]: 8%
%Inh [8]: 17%
%Inh [9]: 0%
%Inh [10]: 29%
%Inh [11]: 18%
%Inh [12]: 4%
%Inh [13]: 25%
%Inh [14]: 0%
%Inh [15]: 0%
%Inh [16]: 1%
%Inh [17]: 0%
%Inh [18]: 0%
%Inh [19]: 26%
%Inh [20]: 0%

CNc1cc(-c2ccc3c(N)n[nH]c3c2)nc(N)n1 [GSK2224810]
%Inh [1]: 0%
%Inh [2]: 27%
%Inh [3]: 0%
%Inh [4]: 0%
%Inh [5]: 0%
%Inh [6]: 0%
%Inh [7]: 0%
%Inh [8]: 23%
%Inh [9]: 0%
%Inh [10]: 4%
%Inh [11]: 19%
%Inh [12]: 0%
%Inh [13]: 32%
%Inh [14]: 0%
%Inh [15]: 0%
%Inh [16]: 0%
%Inh [17]: 0%
%Inh [18]: 3%
%Inh [19]: 7%
%Inh [20]: 0%

COc1ccc(Nc2nccc(-c3ccc(NC(=O)c4cc5cc(F)ccc5[nH]4)cc3)n2)cc1 [GSK1229496]
%Inh [1]: 1%
%Inh [2]: 1%
%Inh [3]: 0%
%Inh [4]: 0%
%Inh [5]: 0%
%Inh [6]: 0%
%Inh [7]: 10%
%Inh [8]: 3%
%Inh [9]: 0%
%Inh [10]: 0%
%Inh [11]: 16%
%Inh [12]: 6%
%Inh [13]: 38%
%Inh [14]: 13%
%Inh [15]: 6%
%Inh [16]: 0%
%Inh [17]: 0%
%Inh [18]: 0%
%Inh [19]: 0%
%Inh [20]: 0%

Cc1ccccc1-c1cc(-c2c[nH]nc2-c2ccccn2)ccn1 [GW680061]
%Inh [1]: 10%
%Inh [2]: 0%
%Inh [3]: 11%
%Inh [4]: 0%
%Inh [5]: 11%
%Inh [6]: 14%
%Inh [7]: 22%
%Inh [8]: 0%
%Inh [9]: 15%
%Inh [10]: 9%
%Inh [11]: 10%
%Inh [12]: 4%
%Inh [13]: 22%
%Inh [14]: 0%
%Inh [15]: 25%
%Inh [16]: 1%
%Inh [17]: 0%
%Inh [18]: 0%
%Inh [19]: 25%
%Inh [20]: 0%
